The full list was thinned out, with hits kept by preference.
CHX counter = affects cycloheximide protein synthesis inhibition readout, counter-screen | hit rate 12% among 300,000 | cell reporter, cycloheximide protein synthesis inhibition counterscreen | max response, %; in the data active = max response mostly above about 13%, no sharp cut-off; inactive = mostly below about 14%; also: read at 38.3 µM for the half of the compounds with a filed dose; 0% is about no effect
Giardia FBPA inh = Giardia lamblia aldolase inhibition | A8B2U2 | purified Giardia FBPA | Potency, µM (doses to about 59.6 µM), inactives show at the top dose activity, negative = inhibition, actives largely listed as inhibitors | hit rate 0.71% among 290,000 | AID 2451; also: potency is read from the fitted curve at half-maximal effect; % is scaled to controls: 0 for no effect and ±100 for the full control effect; nearly all actives have a fitted effect of over 55% in size
Target sequence (A8B2U2 whole entry, looked up): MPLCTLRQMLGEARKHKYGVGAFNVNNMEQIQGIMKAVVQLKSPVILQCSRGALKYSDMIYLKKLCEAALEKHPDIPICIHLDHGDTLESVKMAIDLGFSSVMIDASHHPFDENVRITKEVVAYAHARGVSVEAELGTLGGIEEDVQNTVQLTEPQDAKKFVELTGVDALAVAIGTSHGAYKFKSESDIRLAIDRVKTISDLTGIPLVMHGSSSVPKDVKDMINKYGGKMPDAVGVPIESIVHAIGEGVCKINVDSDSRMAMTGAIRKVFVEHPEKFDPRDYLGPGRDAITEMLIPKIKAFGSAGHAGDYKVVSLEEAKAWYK
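40 nM FBPA preincubated 10 min at RT with compound (up to 57.5 uM final), then substrate plus GAPDH/TPI/NAD/arsenate coupling and diaphorase/resazurin added. Fluorescence read after 20 min at RT, 525/598 nm.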
Tb PYK inh = blocks Trypanosoma brucei pyruvate kinase; TbPYK enzyme, Kinase-Glo Plus ATP luminescence, 45 min; Potency, µM (titrated, usually from 76.8 µM), without a hit: at the top dose activity, negative = inhibition, actives largely listed as inhibitors; hit rate 0.12% among 410,000; also: potency is read from the fitted curve at half-maximal effect; % is scaled to controls: 0 for no effect and ±100 for the full control effect; nearly all actives have a fitted effect of over 50% in size
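Screened from lowest to highest concentration, compounds were pinned into TbPYK/substrate mixtures, and ADP (130 uM final) was added. Plates sat at room temperature for 45 min prior to Kinase-Glo Plus detection by luminescence.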
LmPK inh = LmPK (Leishmania mexicana) enzyme inhibition; Q27686; purified LmPK, Kinase-Glo ATP luminescence, 1 h; Potency, µM (highest dose often 57.5 µM), for inactives: at the highest dose activity change, negative = inhibition, most hits filed as inhibitors; hit rate 0.37% among 290,000; AID 1721; also: potency is read from the fitted curve at half-maximal effect; % is scaled to controls: 0 for no effect and ±100 for the full control effect
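Purified LmPK (0.1 nM) with 0.5 mM PEP and 0.1 mM ADP in imidazole buffer pH 7.2 with MgCl2/KCl, 1 h at room temperature. ATP formed was read by luciferase luminescence and normalized to no-enzyme and uninhibited controls.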
Sm TGR block = S. mansoni TGR enzyme inhibition; Potency, µM (titrated, usually from 114 µM), for inactives: at the top dose activity change, negative = inhibition, hits mostly inhibitors; AID 485364; hit rate 3% among 360,000; Q962Y6; purified TGR, DTNB reduction, TNB absorbance 405 nm; also: potency is read from the fitted curve at half-maximal effect; % is scaled to controls: 0 for no effect and ±100 for the full control effect; nearly all actives have a fitted effect of over 60% in size
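TGR 20 nM + NADPH 100 uM (dispensed conc.), cpd preinc 15 min RT; start with NADPH (500 uM addition) then DTNB (15 mM addition). Kinetic TNB absorbance, 405 nm filter. Four-parameter Hill fit across titration.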
Shiga inhibitor = Shiga toxin inhibition; Vero cells, Shiga toxin protein synthesis inhibition reporter; hit rate 9.2% among 290,000; AID 2315; inhibition, % at 38.7 µM; in the data active = inhibition mostly above about 28%, no sharp cut-off; inactive = mostly below about 43%; also: 0% is about no effect
Starred values were filed as active, the others as inactive; u = inconclusive; x = no result given; + = active, no number; [ ] = dose if it differs, or a comment. Unless noted, calls follow the shape of the dose curve; as a rule, active = well fitted curve in the direction sought with a large enough effect; inconclusive = small, poorly fitted or top-dose-only effect, or another doubt; inactive = no such curve, though single readings can be large; an effect the other way counts as inactive or inconclusive.

SMILES | CHX counter | Giardia FBPA inh | Tb PYK inh | LmPK inh | Sm TGR block | Shiga inhibitor
O=S(=O)(Nc1ncnc2c1oc1ccccc12)c1ccc(Cl)s1 | 16* | 15% | -1% | 1% | u | -6
CCS(=O)(=O)N1CCc2nc(-c3ccccc3)sc2C1 | 48* | 0% | -5% | -10% | 0% | 72*
Cc1ccc(O)c(NC(=O)c2noc3c2CCCCC3)c1 | 42* | -16% | 4% | -9% | 4% | 185*
Oc1ccc(Nc2ncnc3c2oc2ccccc23)cc1 | 40* | -12% | 7% | -8% | -10% | 33*
CN(C)Cc1c(O)ccc2c(-c3ccccc3)cc(=O)oc12 | -5 | 0% | 2% | 3% | 20% | -13
O=C(Nc1ccc(Cl)cc1)c1ccc(OCC2CCCO2)cc1 (configuration not stated) | 42* | 3% | -3% | 7% | -4% | 95*
CCOC(=O)c1c(C)[nH]c2c1cc(O)c1ccccc12 | 34* | u | 0% | 3% | -20% | 65*
CCOC(=O)CC(NC(=O)c1cc2cccc(OC)c2oc1=O)c1ccc(OC)cc1 (configuration not stated) | 44* | 6% | 4% | -3% | 0% | 102*
Cc1cc(C)n(CCNC(=O)CC2C(=O)NCCN2Cc2ccccc2C(F)(F)F)n1 (configuration not stated) | -3 | -18% | -8% | -3% | 35µM* | 2
CCCSc1ncc(Cl)c(C(=O)Nc2ccc(S(=O)(=O)N3CCCC(C)C3)cc2)n1 (configuration not stated) | x | x | -6% | x | 15% | x
O=C(COc1ccc(S(=O)(=O)NCc2ccccc2)cc1Cl)NCc1ccncc1 | -2 | -27% | -11% | -2% | -8% | -18
O=[N+]([O-])c1cc(-c2nc(-c3ccccc3)no2)ccc1N1CCCC1 | x | x | 0% | x | -6% | x
Cc1ccc(C(=O)CCS(=O)(=O)c2ccc(Br)cc2)cc1 | -3 | -3% | 2% | -8% | 0.4µM* | -1
COc1ccc(NC(=S)NC(=NS(=O)(=O)c2ccc(Cl)cc2)c2ccccc2)cc1 | x | x | 1% | x | x | x
COc1ccc(Cc2nnc(NC(=O)CS(=O)(=O)Cc3ccccc3)s2)cc1 | x | x | 0% | x | x | x
Nc1cc(Cl)ccc1C(=O)OCC(=O)N1CCCC1 | 17* | 3% | -6% | -9% | 0% | 35
CCOC(=O)c1c(-c2ccc(C)o2)csc1NC(=O)CSc1nnc(C)s1 | -1 | -21% | -3% | 1% | u | -7
Cc1ccc(C(=O)Nc2ccc(Cl)cn2)cc1S(=O)(=O)N1CCOCC1 | 35* | 15% | -1% | -4% | -6% | 61*
Cc1cc(C)c(C#N)c(OCC(=O)c2ccc(Br)cc2)n1 | 9 | -1% | 10% | 1% | 11% | -11
c1csc(-c2nc(N3CCCCC3)no2)c1 | 37* | 7% | -5% | -16% | 0% | 82*
O=C(O)c1cccc(CN2C(=O)SC(Nc3ccccc3)C2=O)c1 (configuration not stated) | 17* | 4% | -9% | 0% | 0% | 17
COc1ccc(C(=O)OCC(=O)c2ccc(C3CCCCC3)cc2)cc1 | 13* | -9% | -2% | 3% | u | 7
CN(c1ccc(C(=O)Nc2cccc([N+](=O)[O-])c2)cc1)S(C)(=O)=O | 20 | u | -14% | 2%[11.5 µM] | -10% | 14
O=c1c2cc(Br)ccc2nc(-c2ccccc2)n1O | 11* | 12% | 3% | -1% | 1% | 15
CC(C)c1ccc(NC(=O)C2CCC(CNC(=O)[C@@H]3Cc4ccccc4CN3)CC2)cc1 (some centres not stated) | 15* | -28% | -5% | 0% | -14% | 17
SMILES | CHX counter | Giardia FBPA inh | Tb PYK inh | LmPK inh | Sm TGR block | Shiga inhibitor
O=C1NC2(CCCCC2)N=C1c1ccc(Br)cc1 | 15* | 2% | 2% | -1% | -3% | -4
CC(C)CSC1=NSC2=NC(=O)/C(=C\c3ccccc3)C(=N)N12 | 38* | 13% | 1% | 2% | 9% | 77*
O=C(Nc1cc2c(oc1=O)CCCC2=O)c1ccc(Cl)cc1 | 20* | 0% | -9% | 1% | -14% | 23
CS(=O)(=O)Nc1cccc(-c2ccc3ncnc(NCc4cccs4)c3c2)c1 | x | -3% | x | x | x | x
c1ccc(COC2COC3C(OCc4ccccc4)COC23)cc1 (configuration not stated) | x | x | -3% | x | x | x
COc1ccc(CNC(=O)c2cc3c(=O)oc4ccc(C)cc4c3s2)c(OC)c1 | x | x | -4% | x | 10% | x
CCOc1cc(C2c3c(n[nH]c3C)C(=O)N2c2ccc(Br)cc2)ccc1O (configuration not stated) | 31* | -5% | 2% | 1% | 11µM* | 38*
O=C(OCc1cc(=O)n2nc(C3CC3)sc2n1)c1ccc(NC(=O)c2ccccc2Cl)cc1 | x | x | -9% | x | 0% | x
O=C(CSc1ncc(-c2ccc(F)cc2)[nH]1)N1CCCCC1 | 26* | u | 8% | 2% | 14% | 44*
Cc1ccccc1C(=O)NNC(=O)/C=C\C(=O)O | 38* | -18% | -11% | 3% | 2µM* | 83*
Brc1ccc(NC2=Nc3ccccc3CC2)cc1 | 56* | x | -25% | -1% | 18% | +
O=C(CSc1nnc(-c2ccc(F)cc2)o1)Nc1ccc(S(=O)(=O)N2CCCC2)cc1 | 20* | 2% | 3% | 2% | -13% | 42
O=C(NCCCCNC(=O)c1cccs1)c1cccs1 | -4 | 1% | -8% | 0% | -1% | -3
CCOc1ccc(-c2nnc(NC3=NCCCCC3)o2)cc1 | 41* | 2% | 3% | -8% | -6% | 73*
O=C(CCCC(=O)N1CCN(c2ccccc2F)CC1)c1ccccc1 | 36* | -10% | 0% | -3% | -6% | 59*
COc1ccccc1NC(=O)C1=C(C)Nc2nc(SCc3ccccc3)nn2C1c1cccs1 (configuration not stated) | x | x | 0% | x | -11% | x
COc1ccc(CCNC(=O)Cc2c(C)c3c(cc(C)c4c(C)coc43)oc2=O)cc1OC | x | x | 4% | x | -2% | x
N/C(Cc1nc2ccccc2s1)=N\O | 31* | -18% | 8% | -2% | -14% | 108*
CCOC(=O)CN(C)C(=O)CCc1nnc(-c2ccc(-c3ccccc3)cc2)o1 | 13* | 2% | 0% | 2% | u | 35
FC(F)(F)c1cccc(Nc2c3c(nc4ccc(Cl)cc24)CCC3)c1 | x | x | 1% | x | 26% | x
Cc1ccc(C2(C(F)(F)F)NC(=O)N3CCCN=C3S2)cc1 (configuration not stated) | 9 | 8% | -18% | -1% | -1% | -7
COc1ccc(C2/C=C\CN(Cc3ccccc3)C(C)C(=O)N2Cc2ccc(F)cc2)cc1 (configuration not stated) | 36* | -4% | x | x | x | 62*
O=C(CCS(=O)(=O)c1cccc2nonc12)NCc1ccc(Cl)cc1 | 4 | 0% | 2% | 7% | 35µM* | 10
Cc1ccc(-c2nnc(Nc3ccccc3)o2)cc1 | 24* | 0% | -14% | 14µM* | -32% | 42
O=C(/C=C/c1ccc(Cl)cc1)N1CCN(c2c(Cl)cccc2[N+](=O)[O-])CC1 | -5 | -3% | -10% | 5% | -1% | 20
COc1ccc(Nc2nc3ccccc3n3cnnc23)cc1 | -2 | -2% | 1% | 5% | 3% | -7
